Results filed as inconclusive are left out. Active and inactive are the calls of the source. Unless noted, the call rests on the fitted dose curve; in most records, active means well fitted curve in the direction sought with a large enough effect in the repeat runs; inconclusive means weak or mixed curves; inactive means no such curve, though single readings can be large; an effect the other way counts as inactive or inconclusive.
How the values were obtained:
[1] = qHTS assay for small molecules that induce genotoxicity in human embryonic kidney cells expressing luciferase-tagged ATAD5 - cell viability (AID 651634; calls by dose curve; further: nearly all actives have a fitted effect of over 25% in size; further: potency means the concentration at half of the fitted maximal effect)
Procedure, shortened: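 Cells (HEK293T, luciferase-tagged ATAD5) are seeded at 2,000 per well, dosed with compound or DMSO vehicle, and incubated 15.5 hr at 37C and 5% CO2. CellTiter-Fluor is added for 30 min before fluorescence is measured.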

[2] = qHTS assay for small molecule disruptors of the mitochondrial membrane potential - cell viability (AID 720634; calls by dose curve;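 further: human HepG2 liver cancer cells; nearly all actives have a fitted effect of over 20% in size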)
Procedure, shortened: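 Cytotoxicity was measured by ATP quantitation in HepG2 wells that had first been treated with compound for 1 hr and stained with m-MPI dye; CellTiter-Glo incubation was 30 min at room temperature.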

[3] = qHTS assay to test for compound auto fluorescence at 590 nm (red) in HepG2 cells (AID 720674); further: potency means the concentration at half of the fitted maximal effect
Procedure, shortened: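 HepG2 cells, 2,000 per well in MEM with 10% FBS, attached overnight at 37 C, then got 23 nL compound or DMSO. After 1 hr at 37 C, 5% CO2, red fluorescence was read at 540/590 nm against Rose Bengal sodium as reference.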

[4] = qHTS assay to test for compound auto fluorescence at 535 nm (green) in HepG2 cells (AID 720675)
[5] = qHTS assay to test for compound auto fluorescence at 460 nm (blue) in HEK293 cells (AID 720678)
Procedure, shortened: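 Intrinsic compound fluorescence is recorded in live HEK293 cultures after overnight incubation at 37C, 5% CO2, using excitation 405 nm and emission 460 nm. Values are referenced to triamterene.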

[6] = qHTS assay to test for compound auto fluorescence at 590 nm (red) in HEK293 cells (AID 720679); further: potency means the concentration at half of the fitted maximal effect
Procedure, shortened: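 Red autofluorescence, HEK293 cells: 2,000 cells/well; attach 4-5 hr 37C; add 23 nL cpd or DMSO; incubate o/n 37C 5% CO2; read Ex540/Em590; Rose Bengal sodium reference.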

[7] = qHTS assay to test for compound auto fluorescence at 535 nm (green) in HEK293 cells (AID 720680)
[8] = qHTS assay to test for compound auto fluorescence at 460 nm (blue) in HEK293 cell free culture (AID 720681)
Procedure, shortened: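 Compounds were added to cell-free DMEM with 10% FBS and fluorescence read directly. The blue channel used 405 nm excitation and 460 nm emission, with triamterene as the reference fluorophore.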

[9] = qHTS assay to test for compound auto fluorescence at 535 nm (green) in HEK293 cell free culture (AID 720682)
Procedure, shortened: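 Cell-free medium (DMEM, 10% FBS) receives compound or DMSO by pintool. Plate read directly at Ex 485/Em 535 nm. Signal converted to fluorescein equivalency.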

[10] = qHTS assay to test for compound auto fluorescence at 590 nm (red) in HEK293 cell free culture (AID 720683); further: potency means the concentration at half of the fitted maximal effect
Procedure, shortened: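 Cell-free wells of DMEM with 10% FBS received compound, and intrinsic fluorescence was read at excitation/emission 540/590 nm. Values expressed as equivalence to Rose Bengal sodium.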

[11] = qHTS assay to test for compound auto fluorescence at 590 nm (red) in HepG2 cell free culture (AID 720684); further: potency means the concentration at half of the fitted maximal effect
Procedure, shortened: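 Rose Bengal sodium served as the reference for red signal. Test compounds were dispensed into serum-containing MEM (10% FBS) without cells, and plates were read at 540/590 nm.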

[12] = qHTS assay to test for compound auto fluorescence at 460 nm (blue) in HepG2 cell free culture (AID 720685)
Procedure, shortened: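 Cell-free plates of MEM plus 10% FBS received 23 nL compound or DMSO vehicle; blue-channel (405/460 nm) intensity scored against triamterene as reference fluorophore.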

[13] = qHTS assay to test for compound auto fluorescence at 535 nm (green) in HepG2 cell free culture (AID 720686)
[14] = qHTS assay to test for compound auto fluorescence at 460 nm (blue) in HepG2 cells (AID 720687)
Procedure, shortened: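 HepG2 cells in MEM with 10% FBS, attached overnight at 37 C, were exposed to compound or DMSO for 1 hr at 37 C, 5% CO2. Blue fluorescence was read at 405/460 nm, with triamterene as reference fluorophore.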

[15] = target: Glucocorticoid receptor (Homo sapiens) (UniProt P04150); test: qHTS assay to identify small molecule antagonists of the glucocorticoid receptor (GR) signaling pathway (AID 720692; active means well fitted inhibition curve with a large enough effect in the signal ratio in the repeat runs, not every such curve was filed as active; the % refers to the signal ratio)
Procedure, shortened: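 Antagonism was scored as loss of dexamethasone-driven (5 nM final) reporter signal in HeLa cells bearing a glucocorticoid response element–beta-lactamase construct, after 18 h compound exposure at 37 C and 2 h FRET substrate loading.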

[16] = qHTS assay for small molecule agonists of the p53 signaling pathway - cell viability (AID 651633; calls by dose curve; further: nearly all actives have a fitted effect of over 30% in size; further: potency means the concentration at half of the fitted maximal effect)
Procedure, shortened: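 p53RE-bla cells were treated with compound for 16 hours at 37 C. Cytotoxicity was then measured as CellTiter-Glo luminescence after 30 min at room temperature.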

[17] = qHTS assay for small molecule disruptors of the mitochondrial membrane potential (AID 720635); further: potency means the concentration at half of the fitted maximal effect
Procedure, shortened: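 HepG2 cells exposed to compound 1 hr at 37C, then Mito-MPS dye 30 min. Ratio read of aggregate (540/590 nm) versus monomer (490/535 nm) fluorescence.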

[18] = target: Glucocorticoid receptor (Homo sapiens) (UniProt P04150); test: qHTS assay to identify small molecule agonists of the glucocorticoid receptor (GR) signaling pathway (AID 720691; active means well fitted activation curve with a large enough effect in the signal ratio in the repeat runs, not every such curve was filed as active; the % refers to the signal ratio); conditions: GR-bla HeLa, beta-lactamase reporter ratio, 18 h; activation: at 62.4 µM (top of the series)
Procedure, shortened: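 Steps: seed GR-bla HeLa cells, incubate 4 h at 37 C/5% CO2; pin-transfer DMSO-dissolved compounds; incubate 18 h at 37 C; add LiveBLAzer B/G FRET substrate; after 2 h at room temperature, measure fluorescence.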

Measured: Potency
Tags describe the fitted curve by direction and shape or compound fluorescence and quenching.

Glucocorticoid receptor (Homo sapiens), sequence (P04150 whole entry, looked up): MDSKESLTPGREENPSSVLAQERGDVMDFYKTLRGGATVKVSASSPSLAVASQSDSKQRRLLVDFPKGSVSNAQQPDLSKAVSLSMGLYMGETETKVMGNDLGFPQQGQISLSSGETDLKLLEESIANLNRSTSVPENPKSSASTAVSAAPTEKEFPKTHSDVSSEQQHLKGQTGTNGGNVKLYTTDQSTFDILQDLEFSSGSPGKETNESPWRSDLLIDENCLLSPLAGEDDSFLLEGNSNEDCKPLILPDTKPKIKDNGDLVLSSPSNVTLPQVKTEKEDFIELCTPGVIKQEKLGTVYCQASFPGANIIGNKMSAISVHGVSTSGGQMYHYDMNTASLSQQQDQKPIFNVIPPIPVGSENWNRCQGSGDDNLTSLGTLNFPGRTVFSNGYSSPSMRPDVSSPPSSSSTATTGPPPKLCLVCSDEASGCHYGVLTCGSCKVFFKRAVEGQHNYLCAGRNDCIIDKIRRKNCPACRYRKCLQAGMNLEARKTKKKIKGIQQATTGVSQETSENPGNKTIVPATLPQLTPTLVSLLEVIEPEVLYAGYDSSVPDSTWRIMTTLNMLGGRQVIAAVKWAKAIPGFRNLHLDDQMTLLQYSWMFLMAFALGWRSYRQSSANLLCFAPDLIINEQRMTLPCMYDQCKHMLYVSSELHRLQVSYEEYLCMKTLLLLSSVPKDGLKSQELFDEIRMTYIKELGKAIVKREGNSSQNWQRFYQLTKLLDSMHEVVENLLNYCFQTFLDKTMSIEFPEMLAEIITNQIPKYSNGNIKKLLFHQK

CO[C@H]1C[C@H](O[C@@H]2/C(C)=C/C[C@@H]3C[C@@H](C[C@]4(CC[C@H](C)[C@@H](C5CCCCC5)O4)O3)OC(=O)[C@@H]3C=C(C)/C(=N/O)[C@H]4OC/C(=C\C=C\[C@@H]2C)[C@]43O)O[C@@H](C)[C@@H]1O
not listed: [16] | [17] | [18]
inactive: all other assays above

C#C[C@]1(O)CC[C@H]2[C@@H]3CCC4=C/C(=N/O)CC[C@@H]4[C@H]3CC[C@@]21CC
active: [17] 10.6 µM
not listed: [1] | [15] | [18]
inactive: all other assays above

CN(C)c1ccc(C(=C2C=CC(=[N+](C)C)C=C2)c2c(O)c(S(=O)(=O)[O-])cc3cc(S(=O)(=O)O)ccc23)cc1
not listed: [1] | [17] | [18]
inactive: all other assays above

C=C1C(=O)O[C@H]2[C@H]1CC/C(C)=C\CC[C@@]1(C)O[C@@H]21
active: [16] 29.8 µM
not listed: [1] | [4] | [15] | [17] | [18]
inactive: all other assays above

CC[C@H](C)[C@H]1O[C@]2(CC[C@@H]1C)C[C@@H]1C[C@@H](C/C=C(\C)[C@@H](O[C@H]3C[C@H](OC)[C@@H](O[C@H]4C[C@H](OC)[C@@H](O)[C@H](C)O4)[C@H](C)O3)[C@@H](C)/C=C/C=C3\CO[C@@H]4[C@H](O)C(C)=C[C@@H](C(=O)O1)[C@]34O)O2
active: [16] 4.22 µM | [1] 2.98 µM | [17] 7.5 µM
not listed: [5] | [15] | [18]
inactive: all other assays above

CCCCC(C)(O)C/C=C/[C@H]1[C@H](O)CC(=O)[C@@H]1CCCCCCC(=O)OC (stereo partly drawn)
not listed: [15] | [17]
inactive: all other assays above

COC(F)(F)C(Cl)Cl
not listed: [15]
inactive: all other assays above

C=C(NC(=O)C(=C)NC(=O)c1csc(C2=N[C@@H]3c4csc(n4)[C@H]4NC(=O)c5csc(n5)[C@H]([C@](C)(O)[C@@H](C)O)NC(=O)[C@H]5CSC(=N5)C(=CC)NC(=O)C([C@@H](C)O)NC(=O)c5csc(n5)[C@]3(CC2)NC(=O)[C@H](C)NC(=O)C(=C)NC(=O)[C@H](C)NC(=O)C([C@@H](C)CC)NC2C=Cc3c([C@H](C)O)cc(nc3C2O)C(=O)O[C@@H]4C)n1)C(N)=O (stereo partly drawn)
not listed: [15] | [17] | [18]
inactive: all other assays above

CC(=O)Nc1ccc(NC(=S)NC(=O)c2ccc(C(C)(C)C)cc2)cc1
active: [17] 2.11 µM
not listed: [15] | [16]
inactive: all other assays above

O=c1oc2cc(O)ccc2s1
not listed: [15] | [17] | [18]
inactive: all other assays above

CNC(C)[C@@H]1CC[C@@H](N)[C@@H](O[C@H]2[C@H](O)[C@@H](O[C@H]3OC[C@](C)(O)[C@H](NC)[C@H]3O)[C@H](N)C[C@@H]2N)O1 (stereo partly drawn)
not listed: [1] | [2] | [15] | [16] | [17] | [18]
inactive: all other assays above

CC(=C\c1ccccc1)/C=C1/SC(=S)N(CC(=O)O)C1=O
active: [1] 21.1 µM
not listed: [12] | [15] | [17] | [18]
inactive: all other assays above

O=C(O)c1c(Cl)c(Cl)c(Cl)c(Cl)c1-c1c2cc(I)c(=O)c(I)c-2oc2c(I)c(O)c(I)cc12
active: [1] 26.6 µM | [3] 11.2 µM | [6] 11.2 µM [fluorescent] | [10] 11.2 µM [fluorescent] | [11] 11.2 µM [fluorescent]
not listed: [15] | [16] | [17] | [18]
inactive: all other assays above

Cn1c(=O)c2c(ncn2CCOC(=O)C(C)(C)Oc2ccc(Cl)cc2)n(C)c1=O
not listed: [17] | [18]
inactive: all other assays above
